Source: PubChem (National Center for Advancing Translational Sciences (NCATS))
HT1080 IDH1KD tx – HT-1080 IDH1 knockdown cell toxicity (counter line) | actives 2% (n = 360,000) | Potency, µM (series often up to 46.1 µM), for inactives: at the highest dose activity, negative = toxicity, most hits filed as cytotoxic | HT-1080 IDH1 knockdown viability, ATP luminescence, 48 h;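 note: 0% = DMSO wells and -100% = cell-free medium wells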
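Assay cells: HT-1080 with IDH1 knockdown, 750 per well, RPMI/5% FBS. Exposure: 48 h at 37 °C following 2 h pre-incubation. Read: CellTiter-Glo luminescence; fitted concentration-response, curve class assigned.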
KB-3-1 cytotox – KB-3-1 parental cell cytotoxicity; actives 1.4% (n = 400,000); AID 1347075; Potency, µM (doses to about 46.1 µM), usual class: cytotoxic; KB-3-1 viability, CellTiter-Glo ATP luminescence, 72 h; note: % is set by controls: 0 for no effect and ±100 for the full control effect; nearly all actives have a fitted effect of over 60% in size
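Screening of KB-3-1 cells (DMEM, 10% FBS, phenol-red free) ran from lowest to highest compound concentration; after 72 h at 37 °C viability was read luminescently and curves fitted.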
ATXN2 expr inh – ATXN2 expression inhibition; HEK-293 ATXN2-luciferase reporter, luminescence, 24 h; Potency, µM (series often up to 57 µM), without a hit: top-dose activity change, negative = inhibition, most hits filed as inhibitors; actives 0.72% (n = 360,000); AID 1745845; note: % is set by controls: 0 for no effect and ±100 for the full control effect; nearly all actives have a fitted effect of over 55% in size
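qHTS (up to 57 uM final) was run with 24 h compound exposure of reporter cells at 37 °C. Each well was multiplexed: SteadyGlo luminescence measured ATXN2-luciferase expression after a fluorogenic Gly-Phe-AFC viability readout (25 uM final).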
ATXN viability – cell viability loss in ATXN counter-screen | S2 cells (HEK-293 line with an ATXN2-luciferase reporter) viability, CellTiter-Fluor protease fluorescence, 24 h | Potency, µM (top dose mostly 56.7 µM), actives largely listed as cytotoxic | actives 0.49% (n = 400,000) | AID 651635; note: nearly all actives have a fitted effect of over 40% in size
HT1080-NT tox – kills 2HG-producing HT-1080-NT fibrosarcoma cells. AID 686970. actives 1.6% (n = 360,000). Potency, µM (doses to about 46.1 µM), for inactives: top-dose activity, negative = less viability, actives largely listed as cytotoxic. HT-1080-NT fibrosarcoma viability, CellTiter-Glo ATP luminescence, 48 h;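 note: NT is the 2HG producing partner of a matched IDH1 knockdown line; 0% = DMSO-treated cells and -100% = media-only wells without cells; nearly all actives have a fitted effect of over 55% in size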
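HT-1080-NT fibrosarcoma cells (2HG-overproducing), 750 cells/well in RPMI with 5% FBS, dosed after 2 h and incubated 48 h at 37C. CellTiter-Glo luminescence normalized to DMSO and no-cell wells; concentration-response curves fitted and classed.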
KB-V1 MDR tox – kills drug-selected multidrug resistant KB-V1 cells | KB-V1 MDR cells viability, CellTiter-Glo, 72 h | actives 3.4% (n = 400,000) | Potency, µM (doses to about 46.1 µM), most hits filed as cytotoxic; note: % is set by controls: 0 for no effect and ±100 for the full control effect; nearly all actives have a fitted effect of over 60% in size
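KB-V1 cells (P-gp-expressing MDR subline of KB-3-1) in phenol-red-free DMEM with 10% FBS were exposed to library compounds over a concentration series for 72 h at 37 degrees C. Viability read by CellTiter-Glo luminescence; concentration-effect curves fitted after normalization.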
* marks the source's active call; other numbers are inactive results; i = inactive; ? = inconclusive; nt = no result given; ! = not confirmed by another sample; [ ] = another dose, or the depositor's remark. Compounds with a hit are over-represented: about 6.2% of the library has one in this group of screens. Calls come from the whole dose curve; as a rule, active = well fitted curve in the direction sought with a large enough effect; inconclusive = small, poorly fitted or top-dose-only effect, or another doubt; inactive = no such curve, though single readings can be large; an effect the other way counts as inactive or inconclusive. Potency is the fitted concentration of half-maximal effect.

SMILES | HT1080 IDH1KD tx | KB-3-1 cytotox | ATXN2 expr inh | ATXN viability | HT1080-NT tox | KB-V1 MDR tox
c1ccc2[nH]c(-c3ccnc4ccccc34)nc2c1 | -1% | i | 52% | i | 2% | i
Cc1c(NC(=O)c2cnn3c2NC(c2ccccc2)CC3C(F)(F)F)c(=O)n(-c2ccccc2)n1C (centres undefined) | -19% | i | 0% | i | -3% | i
OC[C@@H]1CN(Cc2ccccc2)C[C@H](n2cnc3c(NCc4ccc(F)cc4)ncnc32)O1 | 6% | i | 32% | i | -15% | ?
CCCCOc1ccc(S(=O)(=O)Nc2cccnc2)cc1 | -16% | 26µM* | -17% | i | ? | 5.8µM*
O=C(Nc1ncc(Cc2ccc(C(F)(F)F)cc2)s1)c1ccc(-c2cccc([N+](=O)[O-])c2)o1 | -11% | i | -18% | ? | -1% | 4.6µM*
O=C(/C=C\c1cn(-c2ccccc2)nc1-c1ccccc1)Nc1nccs1 | 21µM* | ? | -12% | ? | 15µM* | ?
OC1(c2ccc(Cl)c(Cl)c2)C[n+]2ccccc2N1Cc1ccccc1 (centres undefined) | 21µM* | ? | 35µM* | nt | 18µM* | i
Cc1ccc2[nH]c(=O)c(CN(C(=O)c3cccc(Cl)c3)C(C)(C)C)cc2c1 | nt | i | 5% | i | nt | i
C#CCN(Cc1ccco1)C(=O)c1ccc(OC2CCN(Cc3ccccn3)CC2)cc1 | -1% | i | -16% | i | -1% | 16µM*
COc1ccc(C(=O)c2ccc(N(C)C)cc2)c(OC)c1 | 2.5µM* | 5.6µM* | 16% | i | 3.5µM* | ?
O=C(COC(=O)c1ccccc1OCc1cccc(Br)c1)Nc1ccc(Br)cc1 | nt | ? | nt | nt | nt | i
CCCCN1C(=O)C(O)(c2c[nH]c3ccccc23)c2cc(Br)ccc21 (centres undefined) | nt | i | ? | i | nt | i
Cc1cc(NC(=O)c2cccs2)cc(-c2nc3cc(Cl)ccc3o2)c1O | nt | i | 1% | i | nt | ?
O=C(Nc1ccc([N+](=O)[O-])cc1)Nn1cnnc1 | -1% | i | 6% | i | 1% | i
CCc1ccccc1NC(=O)CC(c1ccc(OC)cc1)n1cccc1 (centres undefined) | 3% | i | 3% | i | 3% | 7.3µM*
O=C(NCC(c1cccnc1)N1CCN(c2ccc(F)cc2)CC1)OCc1ccccc1 (centres undefined) | -5% | i | -19% | i | -7% | ?
Cc1cc2nc(-c3ccc(SCC(=O)Nc4nccs4)nc3)[nH]c2cc1C | ? | i | -8% | i | ? | ?
CCc1ccc(NC(=O)c2nc3nc(C)cc(C(F)F)n3n2)cc1 | nt | i | 4% | i | nt | i
CC(NC(=O)/C(C#N)=C/c1ccc([N+](=O)[O-])o1)c1ccccc1 (centres undefined) | 6.5µM* | ? | ? | ? | -23% | i
CCCCc1c(-c2ccccc2OC)ncn1CCc1ccccc1 | 21µM* | ? | ? | ? | 18µM* | 12µM*
C/C(=N\NC(=O)c1ccn(C)n1)c1ccc(NC(=O)C2CCC2)cc1 | -7% | ? | 3% | i | 1% | i
COc1ccc(Cl)cc1NC(=O)CSc1nc2ccccc2nc1N1CCCCC1 | nt | i | 15% | i | nt | ?
O=[N+]([O-])c1cccc(/C=N/Nc2ccccn2)c1 | 14% | i | 26% | i | 17% | i
Cc1ccccc1Cn1cnc2c(NS(C)(=O)=O)c(C)c(C)cc21 | -11% | ? | -8% | i | -7% | 16µM*
O=C(C=Cc1ccc(/C=C/C(=O)Nc2ccc(C3=NCCN3)cc2)cc1)Nc1ccc(C2=NCCN2)cc1 | nt | nt | 2% | nt | nt | nt
SMILES | HT1080 IDH1KD tx | KB-3-1 cytotox | ATXN2 expr inh | ATXN viability | HT1080-NT tox | KB-V1 MDR tox
Cn1c(=O)c2c(-c3ccc(Br)cc3)n(Cc3ccc(F)cc3)cc2n(C)c1=O | nt | i | ? | ? | nt | i
Cc1cc(NC(=O)Cn2cnc3sc(C)c(-c4ccccc4)c3c2=O)no1 | -15% | i | -16% | i | -7% | 21µM*
CSc1ncc2c(n1)-c1ccccc1N(Cc1ccccc1)S2(=O)=O | nt | i | -3% | i | nt | i
Cc1cccc(Nc2nc(-c3c(C)nc4ccccn34)cs2)c1 | ? | ? | ? | ? | ? | 7.3µM*
CC(=O)Nc1ccc(S(=O)(=O)NCCC(=O)Nc2cccc(Cl)c2)cc1 | 4% | i | -19% | i | 10% | i
CCOc1ccccc1NC(=O)Nc1ccc2nc(N3CCN(C)CC3)cc(C)c2c1 | nt | i | ? | nt | nt | ?
C[C@@H]1NC(=O)[C@@H](N)CNC(=O)[C@H](C2CCNC(N)=N2)NC(=O)/C(=C/NC(N)=O)NC(=O)[C@H](CNC(=O)C[C@@H](N)CCCN)NC1=O (some centres undefined) | nt | nt | nt | i | nt | nt
N#CCSc1nnc(COc2ccccc2)n1-c1ccccc1 | 5% | i | -2% | i | 15% | 23µM*
CCn1cc(CN2CCCC(C(=O)c3ccc(-c4ccccc4)cc3)C2)cn1 (centres undefined) | 23µM* | ? | ? | ? | ? | i
Cc1ccc(CN(Cc2cc3cc4c(cc3[nH]c2=O)OCCO4)Cc2nnnn2Cc2ccco2)cc1 | ? | i | ? | ? | -29% | 15µM*
CCN(C(=O)CSc1nc(-c2ccccc2)no1)c1cccc(C)c1 | nt | 6.5µM* | ? | ? | nt | i
CC(=O)NC(c1ccco1)c1ccc2cccnc2c1O (centres undefined) | ? | 8.2µM* | 10µM* | i | ? | ?
C=CCN(CC=C)S(=O)(=O)c1ccc(NC(=S)NC(=O)c2ccco2)cc1 | 0%[9.24 µM] | ? | -10% | i | -14% | 13µM*
CN(C)CCNC(=O)c1ccc(Sc2ccc(Br)cc2)c([N+](=O)[O-])c1 | 18µM* | ? | -15% | i | 23µM* | ?
CC(=O)OC1CCC2(C)C(CCC3C4CC=C(C(C)=O)C4(C)OC(=O)CC32)C1 (centres undefined) | 10µM* | 23µM* | nt | 2.5µM* | ? | ?
CCOc1ccccc1OCCNC(C)Cc1ccc(OC)c(S(N)(=O)=O)c1 (centres undefined) | nt | nt | -4% | nt | nt | nt
Cc1ccc(NS(=O)(=O)c2ccc(C3CCCCC3)cc2)cc1 | -25% | ? | -30% | ? | -24% | 21µM*
Cc1sc2nc3ccc(N4CCCC4)nn3c(=O)c2c1C | 1% | ? | -24% | ? | -1% | 16µM*
Oc1ccc(C=NN=C2c3ccccc3-c3ccccc32)c(O)c1 | -1% | ? | 0% | ? | 0% | ?
O=C(Nc1cccc(S(=O)(=O)N2CCCCC2)c1)c1ccccc1NS(=O)(=O)c1ccc(F)cc1 | 23µM* | ? | -16% | i | ? | 21µM*
